These results are taken from PubChem BioAssay (NCI).

Compounds without any hit were thinned out: in the full panel of roughly 83,000, 20% have a hit.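 In brief: 96-well plates, 48 h treatment, single concentration, percent growth endpoint.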 Activity calls are given as the source filed them. Rule for the calls: active = growth percent below 10; inactive = the rest.

The test system of the assay is HL-60(TB) leukemia. Put plainly: NCI-60 one-dose screen, 48 h (100 = growth as untreated, 0 = no growth, -100 = all killed). The note with it: 10 µM unless noted.
On to `CCCc1c(C)nc2scc(-c3ccc(Cl)cc3)n2c1=O`, for which the growth was 98% (inactive).

`O=C(Nc1ccc(I)cc1F)c1cc(Cl)ccc1O`: the growth was -44.3% (active).

As for `Clc1ccc(C(Cn2ccnc2)OCc2ccsc2Cl)c(Cl)c1` (stereo not drawn), the growth is 6.05% (active).

For the compound `c1cc2[nH]ncc2cc1-c1nc2ccc3[nH]ncc3c2c2c1CCCC2`, the growth was -18.3% (active).

`CCCCCCCCCCCCCC(=O)Oc1ccc[nH]c1=O`: the growth is 97.1% (inactive).

As for `O=C(Nc1ccc(CN2CCc3nc4cc(O)c(O)cc4cc32)cc1)c1ccc(Cl)c(Cl)c1`, the growth was 114% (inactive).

For `O=C(O)C(O)c1ccccc1` (stereo not drawn), the growth was 97.3% (inactive).

Regarding `COc1ccc(NC(=O)c2ccoc2COc2ccccc2)cc1`, the growth is 96.9% (inactive).

With `C[C@@H](C(=O)NCCCC#Cc1cnc(Nc2ccc(C#N)cc2)nc1NC1CC1)N(C)C(=O)/C=C/CN(C)C`, the growth is 42.6% (inactive).

Regarding `COC(=O)c1c2c(c(C)[n+]([O-])c1C)C(=O)C(NCc1ccc(Cl)cc1)=CC2=O`, the growth was 80.3% (inactive).

With `CCNCc1ccncc1`, the growth is 95.8% (inactive).

Consider `Cc1ccc(NC2=C(Cl)C(=O)c3nc(C)ccc3C2=O)cc1`, for which the growth is -10.8% (active).

For `COC(C(=O)[C@@H](O)[C@@H](C)O)[C@@H]1Cc2cc3cc(O[C@H]4C[C@@H](O[C@H]5C[C@@H](O)[C@H](O)C(C)O5)[C@H](O)C(C)O4)c(C)c(O)c3c(O)c2C(=O)[C@H]1O[C@H]1C[C@@H](O[C@H]2C[C@@H](O[C@H]3C[C@@H](O)[C@H](OC)C(C)O3)[C@@H](O)C(C)O2)[C@H](O)C(C)O1` (stereo partly drawn), the growth is -5.47% (active).
